PubChem BioAssay AID2537 (National Center for Advancing Translational Sciences (NCATS), 2010)
Results filed as inconclusive are left out. Entries that show only a call come without a potency. Calls of active or inactive are those of the source. The call rests on the fitted dose curve; in most records, active means well fitted inhibition curve with a large enough effect; inconclusive means small, poorly fitted or top-dose-only effect; inactive means no such curve, though single readings can be large or run the other way.

Molecular target: Polyunsaturated fatty acid lipoxygenase ALOX15B (Homo sapiens) (UniProt O15296)
Sequence (O15296 whole entry, looked up): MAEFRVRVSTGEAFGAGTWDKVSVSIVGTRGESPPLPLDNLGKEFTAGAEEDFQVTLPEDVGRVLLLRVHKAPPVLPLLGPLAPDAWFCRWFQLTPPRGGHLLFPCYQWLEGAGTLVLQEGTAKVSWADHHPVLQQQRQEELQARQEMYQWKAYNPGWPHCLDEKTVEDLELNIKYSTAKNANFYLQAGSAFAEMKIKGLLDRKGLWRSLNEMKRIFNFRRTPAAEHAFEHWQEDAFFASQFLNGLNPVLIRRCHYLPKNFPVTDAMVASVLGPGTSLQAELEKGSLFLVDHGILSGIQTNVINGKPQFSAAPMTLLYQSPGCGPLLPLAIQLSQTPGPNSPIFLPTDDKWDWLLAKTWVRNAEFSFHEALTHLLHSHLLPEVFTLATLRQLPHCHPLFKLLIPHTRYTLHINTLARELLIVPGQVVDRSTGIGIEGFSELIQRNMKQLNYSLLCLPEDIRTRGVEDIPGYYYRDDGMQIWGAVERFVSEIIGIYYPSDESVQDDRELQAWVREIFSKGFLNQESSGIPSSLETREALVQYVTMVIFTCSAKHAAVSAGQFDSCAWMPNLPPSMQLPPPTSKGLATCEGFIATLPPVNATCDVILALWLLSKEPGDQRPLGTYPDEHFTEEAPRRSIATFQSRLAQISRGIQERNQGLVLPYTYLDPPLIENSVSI
Test: Confirmation qHTS Assay for Inhibitors of 15-hLO-2 (15-human lipoxygenase 2)
Conditions: purified 15hLO-2, xylenol orange hydroperoxide absorbance; series mostly up to 57.1 µM
Experimental: Human lipoxygenase 15hLO-2 is a member of the closely related lipoxygenase family of enzymes which catalyze the site-specific oxidation of arachidonic acid to various hormone precursor molecules and as such is a candidate for drug development in a variety of disease areas, such as cancer and inflammation. Inhibition of 15hLO-2 activity was screened by utilizing arachidonic acid as a substrate. The extent of hydroperoxide product formation was measured by a secondary chromogenic reaction in which xylenol orange (XO, Sigma-Aldrich, cat. number 39,818-7) reacts with the ferric ions produced from the reaction between the hydroperoxide and ferrous ions. The Fe(III)-XO complex is characterized with red-shifted absorbance at 560 nm. A purified preparation of human 15hLO-2 was supplied by Professor Ted Holman, University of California, Santa Cruz. NIH Molecular Libraries Screening Centers Network [MLSCN] NIH Chemical Genomics Center [NCGC] MLSCN Grant: MH081283-01A1 PI Name: Holman, T.R., University of California, Santa Cruz
Assay Protocol: Buffer: 25 mM Hepes pH 7.5, 0.01% Triton X-100. Reagents/Controls: Buffer in columns 3 and 4 as negative control (no enzyme). Substrate solution: 45 uM arachidonic acid (Sigma-Aldrich, St. Louis, MO) final concentration dispensed throughout the plate. Enzyme: 50 nM 15hLO-2 final concentration in columns 1, 2, 5-48. Column 1 is neutral (100% activity). Column 2 contained pin-transferred titration of NDGA (nordihidroguaiaretic acid, Sigma-Aldrich, N 5023, top concentration 10 mM in DMSO, then 1:2 dilution in duplicate). (Dilution factor: 23 nL into 4 uL.) Chromogenic detection reagent (divalent iron/xylenol orange, Fe-XO): 200 uM xylenol orange plus 300 uM ferrous ammonium sulfate prepared freshly in 50 mM sulfuric acid. Assay Steps: Three uL of enzyme were dispensed to 1536-well Greiner black clear bottom plates. Compounds and controls (23 nL) were transferred via Kalypsys PinTool. The plates were incubated for 15 min at room temperature, and then 1 uL of substrate solution was added to start the reaction. After room temperature incubation for 90 minutes, 4 uL of Fe-XO solution was added to each well followed by a short spin (1000 rpm, 15 sec) and the plates were then incubated for 30 min. The absorbance at 405 and 573 nm were measured using ViewLux (Perkin-Elmer) High-throughput CCD imager and absorbance protocol settings. The 573-to-405 absorbance ratio was used to compute reaction progress.

Row | SMILES | Potency
1 | OC1(c2cccc(C(F)(F)F)c2)CCN(c2ncnc3c2[nH]c2ccc(F)cc23)CC1 | inactive
2 | COC(=O)c1ccc(C(=S)N2CCOCC2)cc1 | inactive
3 | Cc1ccc(-c2ccc(/C=C3\C(=O)ON=C3c3ccccc3)o2)c([N+](=O)[O-])c1 | 3.16 µM (active)
4 | Cc1c(N/C=C/C(=O)c2cccs2)c(=O)n(-c2ccccc2)n1C | inactive
5 | CCCCn1c(Cc2ccccc2)n[nH]c1=S | inactive
6 | Cc1ccc(SCCNC(=S)Nc2ccc(C)c(C)c2)cc1 | 25.1 µM (active)
7 | COc1ccccc1CNc1ncncc1-c1ccoc1 | inactive
8 | O=C(Nc1nc2n(n1)C(c1ccccc1)CC(c1ccc(Cl)cc1)N2)c1ccco1 (stereo not given) | inactive
9 | Cc1cccc(CNc2ncnc3ccc(-c4ccc5c(c4)OCO5)cc23)c1 | inactive
10 | CCOC(=O)c1c(NC(=O)CN2CCOCC2)sc2c1CCCC2 | inactive
11 | Cc1noc(C)c1-c1nc(N(C)Cc2ccco2)c2ccccc2n1 | inactive
12 | NC(=O)c1cccc2c3c([nH]c12)CCCC3 | inactive
13 | CCOC(=O)c1ccc(N2CSC3=C(C#N)C(c4ccc(OC)cc4OC)CC(=O)N3C2)cc1 (stereo not given) | inactive
14 | c1csc(C2Nc3cccc4cccc(c34)N2)c1 | 12.6 µM (active)
15 | CC(=O)NCCNc1ncncc1-c1ccc(N(C)C)cc1 | inactive
16 | O=C(CC1C(=O)N(c2ccc(Cl)cc2)C(=S)N1CCc1ccncc1)Nc1ccc(F)cc1 (stereo not given) | inactive
17 | CC1=NOC(=O)/C1=C\c1ccc(-c2cccc(Cl)c2)o1 | 4.47 µM (active)
18 | Cc1csc(-c2coc3cc(O)cc(C)c3c2=O)n1 | inactive
19 | Cc1ccc(OCC(=O)Nc2ccc(N3CCCC3)cc2)cc1C | inactive
20 | CC1=CC(C)(C)Nc2ccc(OC(=O)CN3C(=O)c4cccc5cccc(c45)C3=O)cc21 | 12.6 µM (active)

Row | SMILES | Potency
21 | COc1ccc(OC)c(NC(=O)NC2(C(F)(F)F)Oc3ccccc3O2)c1 | inactive
22 | Cc1cc(/C=N/NC(=O)Cn2c3ccccc3c(=O)c3ccccc32)c(C)n1-c1ccccc1 | 7.08 µM (active)
23 | O=C(Nc1cccc(F)c1)N1CCCC2(CCN(C(=O)c3ccco3)CC2)C1 | inactive
24 | O=C(c1ccncc1)N1CCC2(CCCN(Cc3nccs3)C2)CC1 | inactive
25 | O=C(C1=C(O)C(=O)N(Cc2ccco2)C1c1cccnc1)c1cc2ccccc2o1 (stereo not given) | inactive
26 | COCCSc1ccccc1C(=O)NCc1ccco1 | inactive
27 | Oc1ccc(CNc2ccccc2)c2cccnc12 | inactive
28 | CN(C)CCC(=O)c1ccc(Cl)cc1 | inactive
29 | CCOc1ccc(NS(=O)(=O)c2ccc3[nH]cc(C(=O)N(CC)CC)c(=O)c3c2)cc1 | inactive
30 | CN(C)/C=C/C(=O)c1ccc(Cl)cc1 | inactive
31 | CC(=O)[C@@H]1[C@@H]2C(=O)N(Cc3ccccc3)C(=O)[C@@H]2C2c3ccccc3C=CN21 (stereo not given in full) | inactive
32 | CCOc1cc(-c2cc(-c3ccc(N)cc3)nc(N)c2C#N)ccc1O | inactive
33 | O=C1C2C3CCCC3=C3CCCC3C2C(=O)N1c1cccc(Cl)c1 (stereo not given) | inactive
34 | Cc1cc(Nc2nnnn2-c2ccccc2)n(-c2ccc(Cl)cc2)n1 | inactive
35 | Nc1cc(-c2ccncc2)c[nH]c1=O | inactive
36 | O=c1c(-c2ccc3c(c2)OCCO3)coc2cc(O)cc(O)c12 | inactive
37 | Cc1ccc(C)c(NC(=S)NNC(=O)c2csc3c2CCC(C)C3)c1 (stereo not given) | inactive
38 | CCC(=O)N(Cc1cc(=O)[nH]c2ccccc12)C1CCCCC1 | inactive
39 | CN1CCN(C(c2cccnc2)c2ccc3cccnc3c2O)CC1 (stereo not given) | inactive
40 | COc1ccc(NC(=O)CSc2nc(O)cc(=O)n2-c2ccccc2OC)cc1 | inactive
